# RORgamma inh: ROR gamma (mouse) transcription inhibition; P51450; Drosophila S2 Gal4-RORgamma UAS-luciferase reporter, 20 h; Potency, µM (highest dose often 53.6 µM), inactives show at the top dose activity change, negative = inhibition, actives largely listed as inhibitors; actives 5.4% (n = 310,000); note: potency is the fitted concentration of half-maximal effect; % is set by controls: 0 for no effect and ±100 for the full control effect; nearly all actives have a fitted effect of over 60% in size
#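 Stably transfected Drosophila Schneider cells are the test system, with ROR gamma fused to Gal4 and luciferase under UAS control; luminescence is read after 20 hr of 700 uM copper sulfate induction at ambient temperature.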
# TRPV1 PAM: potentiators of human vanilloid receptor 1 (TRPV1) | TRPV1-expressing cells, Fluo-8 calcium influx, capsaicin EC20 potentiation | actives 0.02% (n = 320,000) | potentiation, % at 8.33 µM | AID 540277; in the data active = potentiation above about 80%; inconclusive = between about 30% and that limit; note: 0% is about no effect
# Target sequence (Q8NER1 whole entry, looked up): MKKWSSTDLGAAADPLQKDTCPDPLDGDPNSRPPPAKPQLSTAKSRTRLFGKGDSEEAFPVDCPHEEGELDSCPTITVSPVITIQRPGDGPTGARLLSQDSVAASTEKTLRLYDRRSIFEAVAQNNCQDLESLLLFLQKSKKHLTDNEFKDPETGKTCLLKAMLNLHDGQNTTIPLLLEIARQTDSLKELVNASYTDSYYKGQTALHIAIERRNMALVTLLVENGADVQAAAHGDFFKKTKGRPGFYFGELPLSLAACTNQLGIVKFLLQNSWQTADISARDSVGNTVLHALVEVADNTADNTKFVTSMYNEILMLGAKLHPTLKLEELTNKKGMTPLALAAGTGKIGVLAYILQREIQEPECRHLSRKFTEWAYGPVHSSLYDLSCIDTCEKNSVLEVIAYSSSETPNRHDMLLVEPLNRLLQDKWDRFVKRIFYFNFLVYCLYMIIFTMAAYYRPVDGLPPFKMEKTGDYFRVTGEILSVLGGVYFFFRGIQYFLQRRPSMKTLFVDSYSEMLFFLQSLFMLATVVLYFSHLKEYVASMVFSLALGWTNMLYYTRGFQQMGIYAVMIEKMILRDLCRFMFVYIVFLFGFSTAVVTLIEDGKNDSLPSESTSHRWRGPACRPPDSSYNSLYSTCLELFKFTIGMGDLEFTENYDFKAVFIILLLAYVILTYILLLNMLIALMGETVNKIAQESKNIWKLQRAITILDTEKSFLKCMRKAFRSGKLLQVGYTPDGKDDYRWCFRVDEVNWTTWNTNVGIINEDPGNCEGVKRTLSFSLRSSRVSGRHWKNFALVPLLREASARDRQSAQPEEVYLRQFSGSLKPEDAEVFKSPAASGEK
#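 TRPV1-expressing cells were cultured overnight at 35.5C and loaded with Fluo-8 calcium dye for 40 to 90 min at room temperature. After a 10 s baseline, compound was added and calcium influx was read kinetically for 3 min (ex 480/em 520 nm).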
# TRPV1 ag: human TRPV1 agonism | TRPV1-expressing cells, Fluo-8 calcium influx, agonist mode | actives 0.19% (n = 320,000) | Q8NER1 | AID 540275 | activation, % at 8.33 µM; in the data active = activation above about 80%; inconclusive = between about 30% and that limit; note: 0% is about no effect
#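 Fluo-8 calcium influx in TRPV1-expressing cells, kinetic read (ex 480/em 520 nm). Compound added and read 3 min for agonist activity, followed by capsaicin at EC20 final and 2 min further read for enhancement.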
# uPA surface inh: inhibitors of cell surface uPA generation | cell surface uPA generation assay, qHTS | Potency, µM (doses to about 38.3 µM), without a hit: at the top dose activity change, negative = inhibition, hits mostly inhibitors | actives 0.31% (n = 330,000); active = well fitted inhibition curve with a large enough effect; inconclusive = small, poorly fitted or top-dose-only effect; inactive = no such curve, though single readings can be large or run the other way; tested in mouse RAW 264.7 cells; note: potency is the fitted concentration of half-maximal effect; % is set by controls: 0 for no effect and ±100 for the full control effect; nearly all actives have a fitted effect of over 55% in size
# Gal4-VP16 FLuc: counter-screen for ROR gamma inhibitors: Gal4-VP16 reporter; Drosophila S2 Gal4-VP16 UAS-luciferase, luminescence, 20 h; Potency, µM (series often up to 53.6 µM), inactives show at the highest dose activity, negative = inhibition, hits mostly inhibitors; actives 3.5% (n = 310,000); AID 2546;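 note: Gal4-VP16 expression switched on by copper sulfate through the metallothionein promoter; potency is the fitted concentration of half-maximal effect; % is set by controls: 0 for no effect and ±100 for the full control effect; nearly all actives have a fitted effect of over 50% in size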
# Active calls of the source: *; i = inactive; u = inconclusive; x = no result given; [ ] = dose if it differs, or a comment. In the library only some 5.8% were active in any assay of this set; here they are far more common. Unless noted, calls come from the whole dose curve; as a rule, active = well fitted curve in the direction sought with a large enough effect; inconclusive = small, poorly fitted or top-dose-only effect, or another doubt; inactive = no such curve, though single readings can be large; an effect the other way counts as inactive or inconclusive.
SMILES,RORgamma inh,TRPV1 PAM,TRPV1 ag,uPA surface inh,Gal4-VP16 FLuc
Cn1nc(CC(=O)Nc2ccc3c(c2)OCCO3)c2ccccc2c1=O,-34%,81*,4,-11%,7.9µM*
CCCCCCOC(=O)C(C#N)c1nc2ccccc2nc1N1CCN(CC)CC1 (configuration not stated),10µM*,-6,10,-10%,u
N#C/C(=C\c1cn(Cc2ccc(F)cc2)c2ccccc12)C(=O)NCc1ccco1,u,-3,26,0%,11µM*
C#CCOC(=O)c1cc(Cl)c(=O)n(Cc2ccc(Cl)cc2Cl)c1,7%,4,0,-1%,-3%
Fc1ccccc1NC(=S)NNc1ncc(C(F)(F)F)cc1Cl,u,-5,3,-2%,16µM*
CCC(C)(C(=O)NC1CCCCC1)N(Cc1ccco1)C(=O)c1ccccn1 (configuration not stated),-6%,14,0,2%,-27%
CC1(C)C2CC[C@]1(C)[C@@H](O)C2,9%,x,x,x,-3%
CCOC(=O)c1c(C)[nH]c(C(=O)N/N=C/c2cccc(OC)c2)c1C,u,12,-2,-13%,1%
Cc1cccc(NC(=S)NC(=O)CC2CC(C)(C)OC2=O)c1 (configuration not stated),11µM*,4,1,4%,-18%
CCn1c(N2CCN(C(=O)C34CC5CC(CC(C5)C3)C4)CC2)nc2ccccc21,13%,-9,28,-15%,2%[0.365 µM]
Cc1ccc(-n2c(-c3ccncc3)n[nH]c2=S)cc1C,26%,4,0,6%,4%
Cc1ccn2c(C(=O)N/N=C/c3ccc(CNC(=O)C(=O)Nc4ccc(C)c(C)c4)o3)c(C)nc2c1,u,20,-3,x,2%
COc1ccc([C@]23Cc4cc(OC)c(OC)cc4C(O2)c2c(cc(C)n(Cc4ccccc4)c2=O)O3)cc1,5%[10 µM],i,i,x,u
CCC(C(=O)Nc1ccsc1C(=O)OC)c1ccccc1 (configuration not stated),u,-14,22,-2%,-6%[10 µM]
O=C(CSc1nnnn1-c1cccnc1)Nc1cccc(Cl)c1,-5%,3,-1,1%,7%
CCc1ccc(NC(=S)Nn2cnnc2)cc1,1.1µM*,-1,2,0%,0%
COCC(=O)Nc1nc(-c2ccccc2)c(C)s1,0%,-8,5,x,-5%
O=C(Cc1ccc(-c2ccccc2)cc1)Nc1ccccn1,-17%,7,1,3%,2%
C=CCn1c(-c2csc(-c3ccccc3)n2)n[nH]c1=S,4µM*,-18,-2,-2%,0.71µM*
CCNc1ncc2nc(-c3ccc(F)cc3)c(=O)n(Cc3ccc(F)cc3)c2n1,-17%,x,x,x,3%
O=C1/C(=C/c2cccnc2)SC(=S)N1c1ccc(F)cc1,11µM*,-1,1,-1%,-11%
Cc1cc(=O)oc2c3c(cc(OCC(=O)NCc4ccncc4)c12)OC(C)(C)CC3,19%,-27,u,-18%,-10%
Cc1cc(C)c2c(=O)n(CC(=O)NCCCN3CCOCC3)sc2n1,4µM*,-19,10,-4%,5µM*
Cc1c(Cl)cccc1NC(=S)N(Cc1cccnc1)Cc1ccccc1Cl,11µM*,-7,14,-1%,u
CCc1nnc(NC(=O)C2Cc3ccccc3CN2S(=O)(=O)CC)s1 (configuration not stated),-21%,u,3,-1%,4%
SMILES,RORgamma inh,TRPV1 PAM,TRPV1 ag,uPA surface inh,Gal4-VP16 FLuc
CCC(=O)OCCNc1cc(SCCC(=O)OC)c2nonc2c1[N+](=O)[O-],-11%,0,-1,4%,u
CC(/C=C\C=C\c1ccccc1)=N\NC(=O)c1cncc(Br)c1,4.5µM*,-2,3,-4%,6.3µM*
O=C(Cn1c(=O)oc2cc(S(=O)(=O)N3CCCCC3)ccc21)N1CCCCC1,0%,-6,2,6%,6%
CSc1ccc(CN2CCN(C(=O)c3ccc([N+](=O)[O-])cc3)CC2)cc1,37%,-2,6,-3%,-15%
CN(C)CCOC(=O)/C(=C/c1cn(C)c2ccccc12)NC(=O)c1ccccc1,26%,x,x,-4%,-3%
c1ccc(Nc2ncncc2-c2ccoc2)cc1,5%,x,x,x,12%
Cc1ccc(Cl)cc1NC(=S)NCCCSC1CCCCC1,2µM*,-3,7,3%,u
COc1ccccc1CNC(=O)COC(=O)C1CCN(S(=O)(=O)c2ccccc2)CC1,x,-4,3,2%,x
Cc1ccc(/C=N/NC(=O)c2ccc(Br)o2)s1,8.9µM*,-8,17,-5%,10µM*
CC[C@H](C)[C@H](NC(=O)[C@@H]1CCCN1C(=O)[C@H](Cc1cnc[nH]1)NC(=O)[C@H](CCCCNC(=O)[C@H](CCCN=C(N)N)NC(=O)OCc1ccccc1)NC(=O)[C@H](Cc1ccc(O)cc1)NC(=O)c1cccnc1)C(=O)O,0%,x,x,x,2%
CCN1CCN(CCCNC(=O)c2ccccc2NC(=O)C2=C(C)OCCS2)CC1,-17%,u,-2,-2%,-14%
Cc1ccc(/C(C#N)=C\c2ccc(N3CCOCC3)o2)cc1,1.8µM*,10,u,u,2%[0.365 µM]
S=c1[nH]nc(C23CC4CC(CC(C4)C2)C3)n1Cc1ccco1,1.3µM*,x,x,-2%,11µM*
COc1ccc(C2c3ccc4ccccc4c3Oc3ncn(CCO)c(=N)c32)cc1 (configuration not stated),u,-6,15,-8%,u
CCOC(=O)N1CCN(S(=O)(=O)c2ccc(C(=O)NNc3nc4c(C)cccc4s3)cc2)CC1,10µM*,16,0,u,5µM*
O=C(CCN1C(=O)c2ccccc2C1=O)NC(=S)Nc1ccccc1,13µM*,9,12,3%,u
COc1ccc(C2=NN(C(=O)CCC(=O)O)C(c3ccccc3)C2)cc1 (configuration not stated),-36%,14,1,5%,-15%
CC1CCc2sc(C(=O)N/N=C/c3ccc([N+](=O)[O-])cc3)cc2C1 (configuration not stated),1%,8,1,1%,-8%
Cc1cc(C(=O)Cn2cc(C(F)(F)F)ccc2=O)c(C)n1-c1ccccc1,17%,-7,15,-3%,u
Cc1ccc(-c2cc(C(=O)N3CCCC3)no2)cc1,11µM*,9,u,u,7.1µM*
CSCC[C@H](NC(=O)[C@H](CCCN=C(N)N)NC(=O)[C@@H]1CCCN1C(=O)[C@H](Cc1ccccc1)NC(=O)[C@H](C)NC(=O)[C@H](CC(C)C)NC(=O)[C@H](Cc1ccc(O)cc1)NC(=O)[C@H](CC(N)=O)NC(=O)[C@@H](N)CCSC)C(N)=O,5%,x,x,x,-9%
COc1ccc(C2=NC(c3ccccc3)CO2)cc1 (configuration not stated),10µM*,3,3,x,13µM*
CCCCCC(=O)/C=C/C=C\C/C=C\C/C=C\CCCC(=O)O,23%,x,x,x,-2%
CCCC1=NN(C(=O)C(=O)Nc2ccc(Br)cc2)C(O)(C(F)(F)F)C1 (configuration not stated),0.79µM*,15,1,-1%,5µM*
CC(=O)c1cc2ccc(O)cc2oc1=O,3%,0,4,10%,-6%
O=C(CS(=O)(=O)c1ccccc1)Nc1nnc(-c2cccs2)o1,x,9,-2,6%,x
Cc1ccccc1OCC(=O)OC(C(=O)c1ccccc1)c1ccccc1 (configuration not stated),-4%,0,-1,6%,1%
C=CCSc1n[nH]c(-c2cccs2)n1,11µM*,-6,1,-24%,u

# Compound activity (PubChem BioAssay)
